The source of these data is ChEMBL document CHEMBL3988442, “University of Dundee, Small-Polar-MMV Screening Library” (2021).

Sequence of Sialic acid-binding Ig-like lectin 9 (Homo sapiens) (Q9Y336 whole entry): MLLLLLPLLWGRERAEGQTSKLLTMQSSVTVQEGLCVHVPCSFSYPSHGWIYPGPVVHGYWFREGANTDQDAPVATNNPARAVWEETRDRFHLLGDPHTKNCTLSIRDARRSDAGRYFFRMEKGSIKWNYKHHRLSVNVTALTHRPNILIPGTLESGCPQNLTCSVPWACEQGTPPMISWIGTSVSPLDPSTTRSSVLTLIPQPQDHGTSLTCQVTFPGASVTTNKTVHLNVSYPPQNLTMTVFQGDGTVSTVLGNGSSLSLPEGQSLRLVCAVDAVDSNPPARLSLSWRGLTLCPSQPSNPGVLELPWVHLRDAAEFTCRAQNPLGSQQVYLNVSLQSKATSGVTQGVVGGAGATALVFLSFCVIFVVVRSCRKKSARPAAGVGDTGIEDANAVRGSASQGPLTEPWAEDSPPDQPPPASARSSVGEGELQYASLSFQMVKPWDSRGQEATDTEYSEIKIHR

This test has as its target Sialic acid-binding Ig-like lectin 9 (Homo sapiens) (UniProt Q9Y336). The test is described as follows: Hs-Siglec9 ALPHAscreen SOP 20170721. The conditions noted are these: 10 µM. Set-up: scale not given: direction of the effect not stated beside the values. On the technique in general: Bead proximity is the source of the signal in Alpha formats.
As to `Cc1nonc1CC(=O)N1C[C@@H]2CC[C@H](C1)N(Cc1ccccc1)C2=O`, the Percent Effect came out at 6.66%.

On to `CCOCC(O)CN1CCN(C(=O)CC(C)C)CC1` (stereo not given), for which the Percent Effect was 3.53%.

As to `Cc1cnc(C(=O)N2CCCN(Cc3csc(C)n3)CC2)cn1`, the Percent Effect was 11.9%.

Consider `CN1CCCC1CNC(=O)c1nnn(-c2ccc(F)cc2)c1C1CC1` (stereo not given), for which the Percent Effect is 3.88%.

Take `CN(Cc1cn2c(n1)CN(C(=O)CC1CC1)CC2)Cc1ccco1`: the Percent Effect stood at 1.6%.

Consider `Cc1cccc(Cn2ccc(NS(C)(=O)=O)n2)c1`, for which the Percent Effect came out at 7.5%.

Take `COc1cccc(COCC(=O)N2CCCC(N3CCCC3)CC2)c1` (stereo not given): the Percent Effect is -2.23%.

Consider `OCCOCCN1CCCC1c1nc2cc(F)ccc2[nH]1` (stereo not given), for which the Percent Effect is -1.07%.

Take `Cc1cnn(CC(C)NCc2nc(-c3cccnc3)no2)c1` (stereo not given): the Percent Effect was 7.77%.

Regarding `Cc1cc(C(=O)NCc2ccnc(N(C)C)c2)c(C)o1`, the Percent Effect is -6.37%.

For the compound `O=C(NCCn1ccnc1)c1cccc(F)c1`, the Percent Effect was -8.53%.

On to `COc1ccccc1S(=O)(=O)Nc1ccc2c(C(=O)O)c[nH]c2c1`, for which the Percent Effect turned out to be 10.9%.

As for `O=C(Cc1cccc(Cl)c1)N[C@@H]1CCNC[C@H]1O`, the Percent Effect was determined as 31.3%.

With `CC(=O)N(C)c1nc(CN2CCOC(Cn3cccn3)C2)cs1` (stereo not given), the Percent Effect is 15.7%.

Consider `N#CC1(C(=O)N2CCN(Cc3ccon3)CC2)CCC1`, for which the Percent Effect is 6.56%.

Regarding `COc1ccc(CN2CCCC(Nc3cccc(F)c3)C2)cc1O` (stereo not given), the Percent Effect is -2%.

For the compound `Cc1cccc(-n2cc(C(=O)N3CCn4c(C)nnc4C3)nn2)c1`, the Percent Effect worked out at 0.154%.

In the case of `COc1ccnc(N2CCN(C(=O)c3csc(C4CC4)n3)CC2)n1`, the Percent Effect is -1.98%.

On to `CCNC(=O)[C@@H]1C[C@H](NC(=O)c2cncnc2C)CN1CCCSC`, for which the Percent Effect came out at 3.4%.

Turning to `CCc1nc(CN2CCN(c3ncnc4cc(F)ccc34)CC2)no1`, the Percent Effect stood at 2.81%.

For `O=C(c1cccc(Cn2ccnc2)c1)N1CCCC(n2ccnc2)C1` (stereo not given), the Percent Effect is 1.96%.

As for `O=C(COc1ccc(C(F)(F)F)cc1)NS(=O)(=O)c1cccnc1`, the Percent Effect was -3.63%.

On to `NS(=O)(=O)N1CCc2ccc(NC(=O)Cc3ccc(F)cc3)cc21`, for which the Percent Effect was 3.78%.

In the case of `Cc1ccc(CC2CCCN2CC(=O)NCc2cccnc2)cc1` (stereo not given), the Percent Effect stood at 3.98%.

In the case of `CN(C)CC1CSCCCN1C(=O)Nc1ccc(C(C)(C)C)cc1` (stereo not given), the Percent Effect was determined as 12.9%.

For the compound `CC(CNC(=O)c1ccc(Cl)cc1I)N1CCCC1` (stereo not given), the Percent Effect was -1.77%.

In the case of `Cc1ncsc1C(=O)N(C)Cc1cccc(Cl)c1`, the Percent Effect is -2.59%.

Consider `COc1ccc(C2C3=C(COC3=O)Nc3[nH]nc(C)c32)cc1OC` (stereo not given), for which the Percent Effect is -1.62%.

On to `COCCN1CCc2cc(C(=O)N(C)C)c(NC(C)C)nc2CC1`, for which the Percent Effect was -5.3%.

Turning to `CCCC(=O)N1CCC(O)(Cn2c(CC)nc3ccccc3c2=O)CC1`, the Percent Effect was -2.15%.

As to `CCc1nnsc1C(=O)NC1CCN(c2ccccn2)CC1`, the Percent Effect was 8.18%.

In the case of `Cc1ccc(CN2CC(C(=O)Nc3ccccc3)C3(CCOCC3)C2)s1` (stereo not given), the Percent Effect stood at 0.774%.

`COc1cccc(CC2CN(C3CCN(C(C)=O)CC3)CCO2)c1` (stereo not given): the Percent Effect was found to be 2.19%.

As to `CCOCCCC(=O)NCCC(=O)N1CCN(c2ccccn2)CC1`, the Percent Effect is 5.65%.

Consider `Cc1nc(CN2CCc3cncnc3C2)oc1C`, for which the Percent Effect is 7.08%.

On to `Cc1csc(N2CCN(C(=O)Cc3ccsc3)CC2)n1`, for which the Percent Effect stood at 9.11%.

Regarding `COc1ncccc1C(=O)N1CCN(C(=O)Cc2ccccn2)CC1`, the Percent Effect is -0.0483%.

`Cc1cc(-c2nnc(SCC(=O)O)n2C(C)c2ccccc2)nn1C` (stereo not given): the Percent Effect was 18.6%.

Turning to `Cc1ccccc1CSCCn1nc2ccccn2c1=O`, the Percent Effect is -4.64%.

Regarding `Fc1cccc(-n2ccc(CN3CCCCC3Cn3cncn3)n2)c1` (stereo not given), the Percent Effect came to 2.62%.
